The results in this text go back to PubChem BioAssay (Tox21).

Values joined by “and” are separate entries in the source; they are usually repeats but may differ in a detail not shown here. Equal entries are not always repeated. Inconclusive results are not listed. Some structures have more than one record in an assay (separate samples or runs), and their calls can disagree. Active and inactive are the calls of the source. Unless noted, the call rests on the fitted dose curve; in most records, active means well fitted curve in the direction sought with a large enough effect in the repeat runs; inconclusive means weak or mixed curves; inactive means no such curve, though single readings can be large; an effect the other way counts as inactive or inconclusive.

A short description of assay [1]: A CellTox Green Cytotoxicity Assay to monitor cytotoxicity in HEK293 cells - 32 hour (AID 1224881). Further: nearly all actives have a fitted effect of over 40% in size. Particulars: CellTox Green fluorescence; series mostly up to 76.8 µM. Summed up:
(§1)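 Homogeneous no-lysis format: HEK293 cell suspension mixed with CellTox Green reagent, seeded, incubated 5 h at 37 C/5% CO2, then dosed by pintool with compound in DMSO.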

The nature of assay [2]: A CellTox Green Cytotoxicity Assay to monitor cytotoxicity in HepG2 cells - 0 hour (AID 1224882). Further: nearly all actives have a fitted effect of over 35% in size. Further: potency means the concentration at half of the fitted maximal effect. The settings on record: CellTox Green fluorescence; series mostly up to 76.8 µM. Summed up: (§2)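 Fluorescent DNA-binding dye, 600 HepG2 cells/well, 5 h preincubation then compound in DMSO; same plates read at 0–40 h, 37 C.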
A short description of assay [3]: qHTS RealTime-Glo MT Cell Viability Assay in HEK293 cells - 24 hour (AID 1224886). Further: nearly all actives have a fitted effect of over 50% in size. Further: potency means the concentration at half of the fitted maximal effect. The settings on record: RealTime-Glo luminescence; series mostly up to 76.8 µM. The gist of the method: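 Quantitative high-throughput screen of the Tox21 10K library in HEK293: cells and RealTime-Glo reagents plated together, compound added at 5 h, luminescence monitored through 40 h at 37 C.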

A short description of assay [4]: A CellTox Green Cytotoxicity Assay to monitor cytotoxicity in HEK293 cells - 16 hour (AID 1224888). Further: nearly all actives have a fitted effect of over 35% in size. Particulars: CellTox Green fluorescence; series mostly up to 76.8 µM. Summed up: as §1
Assay [5] is described as follows: qHTS RealTime-Glo MT Cell Viability Assay in HepG2 cells - 0 hour (AID 1224889). Further: nearly all actives have a fitted effect of over 50% in size. Further: potency means the concentration at half of the fitted maximal effect. Particulars: RealTime-Glo luminescence; series mostly up to 76.8 µM. Summed up:
(§3)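 Compound treatment began 5 h after plating HepG2 cells (600/well) with NanoLuc luciferase and prosubstrate. Plates stayed at 37 C for 40 h; luminescence was captured at six time points, 0 h through 40 h.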
A general note: In qHTS, concentration-response curves come from the screen itself.

Assay [6] can be described thus: A CellTox Green Cytotoxicity Assay to monitor cytotoxicity in HepG2 cells - 8 hour (AID 1224890). Further: nearly all actives have a fitted effect of over 45% in size. Further: potency means the concentration at half of the fitted maximal effect. The settings on record: CellTox Green fluorescence; series mostly up to 76.8 µM. Summed up: as §2
Assay [7] is described as follows: qHTS assay to identify small molecule antagonists of the estrogen receptor alpha (ER-alpha) signaling pathway using the BG1 cell line in the presence of 0.1 nM 17-beta-estradiol - cell viability counter screen (AID 1259241). Further: nearly all actives have a fitted effect of over 40% in size. Further: potency means the concentration at half of the fitted maximal effect. The settings on record: VM7Luc4E2 (BG1) viability, CellTiter-Fluor protease, 22 h, 0.1 nM estradiol agonist added; series mostly up to 92.4 µM. Summed up:
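Following 5 days in phenol red-free medium with charcoal-stripped serum, VM7Luc4E2 cells received test compounds alongside 0.1 nM 17beta-estradiol (final) at 37C for 22 hr. Live cells were then quantified via protease-substrate fluorescence.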

A short description of assay [8]: qHTS assay to identify small molecule antagonists of the androgen receptor (AR) signaling pathway using the MDA cell line in the presence of 0.5 nM R1881 - cell viability counter screen (AID 1259242). Further: nearly all actives have a fitted effect of over 45% in size. Further: potency means the concentration at half of the fitted maximal effect. Particulars: MDA-kb2 viability, CellTiter-Fluor protease fluorescence, 16 h; series mostly up to 92.4 µM. The gist of the method: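 Human breast carcinoma MDA-kb2 cells, cultured without CO2, receive compounds alongside 0.5 nM (final) R1881 agonist. After 16 hr at 37C, viability is taken as live-cell protease signal.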

For assay [9], the target named is Androgen receptor (Homo sapiens) (UniProt P10275). The assay is described as follows: qHTS assay to identify small molecule antagonists of the androgen receptor (AR) signaling pathway using the MDA cell line in the presence of 0.5 nM R1881 (AID 1259243). Further: potency means the concentration at half of the fitted maximal effect; nearly all actives have a fitted effect of over 50% in size. Particulars: MDA-kb2 MMTV-luciferase, R1881 0.5 nM, 16 h; series mostly up to 92.4 µM. The gist of the method:
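Cells: MDA-kb2 (MMTV-luc). Stimulus: 0.5 nM R1881. Time: 16 hr, 37C, no CO2. Detection: ONE-Glo luminescence after 30 min at RT.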

Assay [10] addresses Estrogen receptor (Homo sapiens) (UniProt P03372). The assay is described as follows: qHTS assay to identify small molecule antagonists of the estrogen receptor alpha (ER-alpha) signaling pathway using the BG1 cell line in the presence of 0.1 nM 17-beta-estradiol (AID 1259244). Further: nearly all actives have a fitted effect of over 50% in size. Further: potency means the concentration at half of the fitted maximal effect. Particulars: VM7Luc4E2 (BG1) ERE-luciferase, antagonist mode, 0.1 nM E2, 22 h; series mostly up to 92.4 µM. The gist of the method: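 Seeding of stripped-serum-adapted VM7Luc4E2 cells, 24 h attachment, compound transfer, then 0.1 nM final 17beta-estradiol; after 22 h incubation, ONE-Glo reagent and luminescence reading.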

Assay [11] in a line: qHTS assay to identify small molecule HDAC inhibitors (AID 1259364). Further: potency means the concentration at half of the fitted maximal effect.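 Further: wild-type HCT-116 cells with endogenous class I/II HDAC activity; nearly all actives have a fitted effect of over 45% in size.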 Particulars: HCT-116 HDAC-Glo I/II luminescence, 2 h; series mostly up to 92.4 µM. The gist of the method: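 After a 2 hr compound incubation (37C, 5% CO2), HCT-116 cells seeded at 1,500/well the day before received HDAC-Glo reagent; signal read as luminescence after 30 min at room temperature.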
Assay [12] is described as follows: qHTS assay to identify small molecule HDAC inhibitors - cell viability counter screen (AID 1259365). Further: nearly all actives have a fitted effect of over 50% in size. The settings on record: HCT-116 viability, CellTiter-Glo ATP luminescence, 2 h; series mostly up to 92.4 µM. Summed up: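 HCT-116 wild-type, overnight attachment; 2hr drug exposure, 37C; CellTiter-Glo luminescent ATP readout after 30min RT.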
Assay [13] in a line: qHTS assay to identify small molecule agonists of the sonic hedgehog signaling (Shh) pathway - cell viability counter screen (AID 1259366). Further: nearly all actives have a fitted effect of over 50% in size. Further: potency means the concentration at half of the fitted maximal effect. The settings on record: NIH/3T3 Gli1-Luc viability, CellTiter-Fluor, 24 h; series mostly up to 92.4 µM. Summed up:
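Compounds in DMSO were pin-transferred onto 3T3 Gli1-Luc cells that had settled 4hr; plates then stood 24hr at 37C and 5% CO2. One hour before the end, CellTiter-Fluor was added and fluorescence recorded.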

Assay [14] is described as follows: qHTS assay to identify small molecule antagonists of the sonic hedgehog signaling (Shh) pathway - cell viability counter screen (AID 1259367). Further: nearly all actives have a fitted effect of over 55% in size. Further: potency means the concentration at half of the fitted maximal effect. The settings on record: NIH/3T3 Gli1-Luc viability, CellTiter-Fluor, 24 h; series mostly up to 92.4 µM. The gist of the method: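 Cytotoxicity was assessed in parallel with Shh reporter activity by measuring live-cell protease fluorescence (CellTiter-Fluor) in NIH/3T3 cells stably carrying Gli1-Luc, treated with compound under conditioned medium stimulation for 23 hr plus 1 hr reagent incubation.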

A short description of assay [15]: qHTS assay to identify small molecule agonists of the sonic hedgehog signaling (Shh) pathway (AID 1259368; calls by dose curve;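 further: NIH/3T3-derived 3T3Gli1-Luc cells carrying a stable Gli1-driven firefly luciferase reporter; nearly all actives have a fitted effect of over 15% in size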). The settings on record: NIH/3T3 Gli1-Luc reporter, luciferase, 24 h; series mostly up to 92.4 µM. The gist of the method: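 Stable NIH/3T3 Gli1-Luc reporter clone; 24 hr cpd exposure after a 4 hr settling period; luminescence endpoint.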
A short description of assay [16]: A CellTox Green Cytotoxicity Assay to monitor cytotoxicity in HEK293 cells - 8 hour (AID 1224884). Further: nearly all actives have a fitted effect of over 35% in size. Particulars: CellTox Green fluorescence; series mostly up to 76.8 µM. Summed up: as §1
Assay [17] can be described thus: qHTS RealTime-Glo MT Cell Viability Assay in HepG2 cells - 16 hour (AID 1224885). Further: nearly all actives have a fitted effect of over 50% in size. Particulars: RealTime-Glo luminescence; series mostly up to 76.8 µM. The gist of the method: as §3
Assay [18] can be described thus: qHTS assay to identify small molecule phospholipidosis (PLD) inducers (AID 1259344; active means well fitted curve in the direction sought with a large enough effect; an effect the other way counts as inactive or inconclusive; further: potency means the concentration at half of the fitted maximal effect). Particulars: HepG2 phospholipidosis, LipidTOX Red imaging, 24 h; series mostly up to 38.3 µM. Summed up: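 Cells (HepG2, 900 per well) attach for 4 h, receive LipidTOX Red and compound together, incubate 24 h at 37 C, are fixed 30 min with paraformaldehyde/Hoechst, then imaged at one site per well.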

Assay [19] in a line: qHTS RealTime-Glo MT Cell Viability Assay in HEK293 cells - 8 hour (AID 1224887). Further: nearly all actives have a fitted effect of over 50% in size. Further: potency means the concentration at half of the fitted maximal effect. The settings on record: RealTime-Glo luminescence; series mostly up to 76.8 µM. Summed up: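 Measured as luminescence from the same continuously cultured HEK293 wells at successive time points (0, 8, 16, 24, 32, 40 h) after compound addition. Reagent present from seeding; dosing at 5 h; incubation 37 C.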

Assay [20] is described as follows: A CellTox Green Cytotoxicity Assay to monitor cytotoxicity in HepG2 cells - 32 hour (AID 1224883). Further: nearly all actives have a fitted effect of over 50% in size. Further: potency means the concentration at half of the fitted maximal effect. The settings on record: CellTox Green fluorescence; series mostly up to 76.8 µM. The gist of the method: as §2

Sequence of Estrogen receptor (Homo sapiens) (P03372 whole entry, looked up): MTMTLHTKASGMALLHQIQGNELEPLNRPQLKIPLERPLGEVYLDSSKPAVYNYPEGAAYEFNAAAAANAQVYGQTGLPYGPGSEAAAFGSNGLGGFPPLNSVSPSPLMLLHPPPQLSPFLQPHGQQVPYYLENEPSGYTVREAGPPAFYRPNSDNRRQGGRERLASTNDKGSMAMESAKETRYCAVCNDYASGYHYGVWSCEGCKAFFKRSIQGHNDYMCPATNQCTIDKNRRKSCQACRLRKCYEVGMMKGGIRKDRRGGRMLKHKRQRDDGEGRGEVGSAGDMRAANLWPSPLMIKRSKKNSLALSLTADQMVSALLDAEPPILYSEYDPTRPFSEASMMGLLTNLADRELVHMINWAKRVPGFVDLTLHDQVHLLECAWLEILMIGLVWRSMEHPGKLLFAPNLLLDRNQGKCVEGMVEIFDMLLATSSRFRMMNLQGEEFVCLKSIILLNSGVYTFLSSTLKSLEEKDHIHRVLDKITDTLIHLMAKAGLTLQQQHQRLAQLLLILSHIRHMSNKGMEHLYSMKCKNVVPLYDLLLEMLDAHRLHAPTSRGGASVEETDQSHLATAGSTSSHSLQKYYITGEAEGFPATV
Sequence of Androgen receptor (Homo sapiens) (P10275 whole entry, looked up): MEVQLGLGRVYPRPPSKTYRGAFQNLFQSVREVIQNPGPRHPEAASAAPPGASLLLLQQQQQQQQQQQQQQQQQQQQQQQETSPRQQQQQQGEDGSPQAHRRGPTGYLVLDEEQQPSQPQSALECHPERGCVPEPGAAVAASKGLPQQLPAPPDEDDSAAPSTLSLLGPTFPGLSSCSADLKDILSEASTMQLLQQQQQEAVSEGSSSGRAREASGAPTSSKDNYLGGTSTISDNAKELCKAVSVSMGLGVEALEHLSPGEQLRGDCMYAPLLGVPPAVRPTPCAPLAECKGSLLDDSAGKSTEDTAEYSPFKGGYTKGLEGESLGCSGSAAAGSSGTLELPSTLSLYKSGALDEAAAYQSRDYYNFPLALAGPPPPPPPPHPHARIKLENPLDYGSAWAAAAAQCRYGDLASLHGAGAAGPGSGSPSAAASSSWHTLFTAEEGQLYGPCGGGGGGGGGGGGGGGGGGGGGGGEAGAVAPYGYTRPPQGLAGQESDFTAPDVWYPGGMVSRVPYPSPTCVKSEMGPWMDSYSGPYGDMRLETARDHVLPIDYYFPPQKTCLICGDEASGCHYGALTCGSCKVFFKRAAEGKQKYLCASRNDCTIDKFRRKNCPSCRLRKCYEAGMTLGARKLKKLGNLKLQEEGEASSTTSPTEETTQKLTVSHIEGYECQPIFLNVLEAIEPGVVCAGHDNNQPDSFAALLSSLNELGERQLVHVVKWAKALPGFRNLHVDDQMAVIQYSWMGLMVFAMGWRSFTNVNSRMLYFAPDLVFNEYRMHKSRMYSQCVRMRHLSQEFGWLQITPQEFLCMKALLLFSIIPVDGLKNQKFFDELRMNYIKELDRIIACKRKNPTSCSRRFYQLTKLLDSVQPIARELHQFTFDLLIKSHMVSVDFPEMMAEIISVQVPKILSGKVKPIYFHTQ

For the compound `O=[N+]([O-])c1cc(C2CCCCC2)c(O)c([N+](=O)[O-])c1`, the Potency result in assay [1], in assay [2], in assay [4], in assay [6], in [11] and in assay [12] was “inactive” each time. In assay [15], the Potency entry is “inactive”. Further, the Potency in assay [3] is 13.8 µM (active); in [5], 38.8 µM (active); in [7], 27.2 µM (active); in assay [8], 15.3 µM (active); in assay [9], 7.67 µM (active); in [10], 7.67 µM (active). Further, the Potency in assay [13] and in [14] was 24.3 µM (active) in each case.
Regarding `CC(C)c1nc(CN(C)C(=O)N[C@H](C(=O)N[C@@H](Cc2ccccc2)C[C@H](O)[C@H](Cc2ccccc2)NC(=O)OCc2cncs2)C(C)C)cs1`, the Potency result in assay [2], in assay [16], in [17], in assay [4], in assay [5] and in assay [10] was “inactive” each time. Moreover, the Potency entry in assay [11], in [12] and in assay [15] was “inactive” throughout. Moreover, the Potency was 21.3 µM (active) in [3]; “inactive and 10 µM (active)” in assay [18]; 6.68 µM (active) in [13]; 7.5 µM (active) in assay [14].
`CC1(C)[C@@H](OC(=O)CCC(=O)O)CC[C@]2(C)[C@H]3C(=O)C=C4[C@@H]5C[C@@](C)(C(=O)O)CC[C@]5(C)CC[C@@]4(C)[C@]3(C)CC[C@@H]12`: the Potency result in [1], in assay [2], in assay [17], in assay [19], in assay [4] and in assay [5] was “inactive” in each case. Also, the Potency entry in assay [7], in assay [8], in assay [18], in assay [11], in assay [12] and in [13] was “inactive” in each case. Further, the Potency entry in [14] and in assay [15] was “inactive” throughout.
Take `O=C(OCC(O)CO)c1ccccc1Nc1ccnc2cc(Cl)ccc12` (configuration not stated): the Potency entry in [1], in [16], in assay [17], in assay [4], in [7] and in assay [10] was “inactive” each time. Besides, the Potency result in [18], in assay [11], in assay [12] and in assay [15] was “inactive” in each case. Further, the results for the Potency in [19], in assay [13] and in assay [14] were 8.49 µM (active), 29.8 µM (active) and 29.8 µM (active), respectively.
As to `Cc1ccc(OC(=O)c2ccccc2O)cc1`, the Potency result in assay [2], in [20], in [16], in assay [17], in [3] and in assay [19] was “inactive” in each case. In addition, the Potency entry in assay [4], in assay [5], in assay [6], in [8], in assay [12] and in [13] was “inactive” each time. For the same compound, the Potency result in assay [14] and in [15] was “inactive” throughout. For the same compound, in assay [11], the Potency is 15.4 µM (active).
As for `c1cc(N(CC2CO2)CC2CO2)ccc1Cc1ccc(N(CC2CO2)CC2CO2)cc1` (configuration not stated), the Potency entry in [2], in [16], in assay [4], in assay [5], in assay [7] and in assay [8] was “inactive” throughout. Besides, the Potency entry in assay [12] was “inactive”. The Potency was 43.6 µM (active) in assay [3], 27.3 µM (active) in assay [9], 54.5 µM (active) in assay [13] and 54.5 µM (active) in [14].
Regarding `CC(=O)Nc1ccc(C)cc1C`, the Potency result in [2], in assay [20], in assay [16], in assay [17], in assay [3] and in [19] was “inactive” each time. In addition, the Potency entry in assay [4], in assay [5], in assay [7], in assay [8], in assay [11] and in assay [12] was “inactive” each time. Besides, the Potency entry in [13], in [14] and in assay [15] was “inactive” in each case.
As to `COc1ccccc1N1CCN(CCCCNC(=O)c2ccc(-c3ccc(C(C)=O)cc3)cc2)CC1`, the Potency result in assay [2], in assay [16], in assay [17], in [4], in [5] and in assay [6] was “inactive” each time. Besides, the Potency result in assay [7], in [11], in [12], in assay [13], in assay [14] and in assay [15] was “inactive” each time. The Potency in assay [3] is 1.69 µM (active).
Turning to `C=Cc1ccc(S(=O)(=O)O)cc1`, the Potency in assay [2] is 49 µM (active); in assay [20], 54.9 µM (active); in assay [6], 54.9 µM (active). The Potency entry in [17], in [3], in [19], in assay [5], in assay [7] and in assay [8] was “inactive” each time. For the same compound, the Potency result in assay [10], in assay [18], in assay [11], in [12], in assay [13] and in [15] was “inactive” in each case.
On to `Nc1nc2ccc([N+](=O)[O-])cc2s1`, for which the Potency result in assay [1], in [17], in assay [19], in assay [5], in assay [18] and in assay [12] was “inactive” throughout. Also, the Potency result in assay [15] was “inactive”. In addition, the Potency was 43.6 µM (active) in assay [20], 49 µM (active) in assay [6], 6.86 µM (active) in assay [9] and 17.7 µM (active) in assay [11].
Regarding `Brc1cc2ccccc2c2ccccc12`, the Potency entry in assay [2], in assay [16], in assay [17], in assay [4], in [5] and in [6] was “inactive” throughout. Also, the Potency result in assay [10], in assay [11], in assay [12], in assay [13], in [14] and in assay [15] was “inactive” throughout.
